Compound activity (PubChem)
Only some compounds are listed: those with a hit (about 3.3% of all), similar ones and a draw of the others.
Rpn11 inh: inhibitors of human proteasome Rpn11; 360,000 compounds, 0.59% hits; inhibition, % at 20 µM; human 26S proteasome, Ub4-pepOG fluorescence polarization; 20S core pre-blocked with epoxomicin; O00487;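 active means inhibition at 20 µM, scaled to each plate's controls, above about 33%, limit read from the data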
CendR NRP1 mod: alters CendR peptide binding to human NRP-1; O14786; FAM-RPARPAR peptide binding to NRP-1, fluorescence polarization; inhibition, % at 25 µM; 360,000 compounds, 0.85% hits; AID 602438;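 active means inhibition or corrected inhibition above about 18%, plus a signal ratio from 0.5 to 1.5, limit read from the data, passing the limit was not always enough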
TPT1 inh: inhibitors of Candida albicans tRNA 2'-phosphotransferase TPT1 | recombinant caTPT1, FP RNA substrate dephosphorylation | inhibition, % at 5 µM | 300,000 compounds, 0.81% hits | AID 1962;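 active means inhibition above the mean of all tested compounds plus 3 SD, set per screening campaign, cut at about 24% in these data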;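 further: plate controls were DMSO alone for no effect and ferristatin control at 100 nM for full effect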
HNF4A DNA FP: change in binding of human HNF4 alpha to DNA; P41235; activity change, % at 10 µM; 360,000 compounds, 0.3% hits; HNF4a-FITC DNA binding, fluorescence polarization, 1 h; AID 1224865; in the data active means activity change above about 30%, passing the limit was not always enough
Target sequence (P41235 whole entry, looked up): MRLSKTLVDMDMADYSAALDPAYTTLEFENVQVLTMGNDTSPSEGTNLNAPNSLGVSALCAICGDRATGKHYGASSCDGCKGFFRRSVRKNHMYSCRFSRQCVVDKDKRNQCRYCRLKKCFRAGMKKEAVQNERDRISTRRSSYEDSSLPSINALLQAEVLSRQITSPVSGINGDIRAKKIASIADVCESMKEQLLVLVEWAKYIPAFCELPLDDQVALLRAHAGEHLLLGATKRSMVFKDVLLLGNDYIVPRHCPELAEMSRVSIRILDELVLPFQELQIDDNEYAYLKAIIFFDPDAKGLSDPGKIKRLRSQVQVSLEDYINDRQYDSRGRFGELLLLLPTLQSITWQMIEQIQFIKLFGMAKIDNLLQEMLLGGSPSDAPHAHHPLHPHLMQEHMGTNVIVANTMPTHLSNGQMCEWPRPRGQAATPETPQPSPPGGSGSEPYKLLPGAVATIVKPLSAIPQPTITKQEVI
Fh CTSL1 inh: counter-screen for PFM18AAP inhibitors: inhibitors of F. hepatica cathepsin L1; recombinant F. hepatica cathepsin L1, Z-Leu-Arg-MCA fluorescence; inhibition, % at 5.96 µM; 300,000 compounds, 0.49% hits; AID 1906;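 active means inhibition above the mean of all tested compounds plus 3 SD, set per screening campaign, cut at about 17% in these data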;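 further: 0% = plate median of test compound wells and 100% = 1 µM Z-Phe-Ala-diazomethylketone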
PHOSPHO1 inh: PHOSPHO1 (human) inhibition. recombinant PHOSPHO1, absorbance phosphatase assay. Q8TCT1. inhibition, % at 13.3 µM. AID 1565. 290,000 compounds, 1.1% hits; in the data active means inhibition above about 60%
TPT1 inh confirm: confirmation of Candida albicans TPT1 inhibitors; shares compounds with TPT1 inh; recombinant caTPT1, fluorescence polarization, RNase T1 coupled; inhibition, % at 5 µM; 2,400 compounds, 74% hits;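 active means inhibition above the primary screen limit, the mean inhibition of all tested compounds plus 3 SD, cut at about 25% in these data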
RNase T1 counter: counter-screen for TPT1 inhibitors: inhibitors of Aspergillus oryzae RNase T1; shares compounds with TPT1 inh; AID 2153; inhibition, % at 5 µM; 2,400 compounds, 83% hits; RNase T1 cleavage, fluorescence polarization, 1536-well;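 active means inhibition above the solvent-only control well mean plus 3 SD, limit set per screening run, cut at about 23% in these data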;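 further: plate controls were DMSO wells with enzyme for no effect and wells without RNase T1 for full effect; inhibitors block cleavage so intact labeled substrate keeps polarization high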
Target sequence (P00651 whole entry, looked up): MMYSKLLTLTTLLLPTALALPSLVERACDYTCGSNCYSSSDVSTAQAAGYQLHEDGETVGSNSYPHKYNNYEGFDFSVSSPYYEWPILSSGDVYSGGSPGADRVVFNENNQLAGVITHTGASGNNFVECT
Numbers without * were called inactive; x = no result given; + = active, no number.

SMILES | Rpn11 inh | CendR NRP1 mod | TPT1 inh | HNF4A DNA FP | Fh CTSL1 inh | PHOSPHO1 inh | TPT1 inh confirm | RNase T1 counter
CC(C)c1nnc(NC(=O)c2cccc(-n3cnnn3)c2)s1 | -7 | -4 | -4 | 0 | 1 | -2 | x | x
CCc1ccc(NC(=O)c2onc(C)c2Cl)cc1 | -6 | -2 | -3 | -2 | -2 | -9 | x | x
Cc1ccc([C@@H]2CC=C(C(=O)O)[C@H](c3cccc(F)c3)N2S(=O)(=O)c2ccccc2C)cc1 | 6 | -12 | x | 2 | x | x | x | x
CCc1nn(CC(=O)NCCc2ccc(S(N)(=O)=O)cc2)c(=O)c2cc3sccc3n12 | 0 | 1 | 1 | -1 | 2 | -4 | x | x
COc1cccc(/C=N/Nc2ccc([N+](=O)[O-])cc2)c1O | 24 | -24 | 37* | 12 | 0 | -7 | 57* | 68*
CC(C)=CC(=O)N1CCCC(N2CCN(c3ccc(F)cc3)CC2)C1 (centres undefined) | -1 | 3 | -1 | -2 | 1 | 14 | x | x
COc1ccc(-c2cc(-c3n[nH]c(=S)n3-c3cccc4ccccc34)[nH]n2)cc1 | 0 | 8 | -1 | 1 | 4 | -10 | x | x
CCOC(=O)c1c(N)sc2c1CCC(CC)C2 (centres undefined) | 5 | 6 | -8 | -3 | 0 | 51 | x | x
O=C(NCc1ccc(Cl)cc1)C1CCCN(c2cnccn2)C1 (centres undefined) | 0 | -10 | 1 | 1 | 6 | 18 | x | x
Nc1ccccc1-c1nnc(SCc2ccccc2Cl)[nH]c1=O | 3 | -12 | -2 | -7 | -1 | 12 | x | x
CC(=O)C1=NN(c2ccccc2)C(c2ccc3c(c2)OCO3)N1c1ccccc1 (centres undefined) | 11 | -33 | 27* | 11 | -2 | 3 | 46* | 59*
O=[N+]([O-])c1ccc(N/N=C\c2ccccc2OCc2ccccc2)cc1 | 37 | -42 | 85* | 27 | 3 | -6 | 101* | 108*
CCOc1cc(/C=C2\C(=O)N(c3nc(-c4ccc(Br)cc4)cs3)N=C2c2ccccc2)ccc1O | 21 | -274 | 41* | -12 | 6 | 41 | 100* | 104*
Cc1cc(C)n(-c2ccc(C(=O)OCC(=O)c3c(N)n(C)c(=O)n(C)c3=O)cc2)n1 | -1 | 9 | 0 | 0 | 0 | 9 | x | x
CCN1CCc2nc(NC(=O)c3ccc4c(c3)OCCO4)sc2C1 | 31 | -42 | 36* | 17 | 7 | 38 | 21 | 28*
NNC(=O)c1oc2nc(-c3ccco3)cc(-c3ccco3)c2c1N | 14 | -37 | 66* | 10 | 4 | 22 | 48* | 61*
N#Cc1cccc(C(c2nnnn2C2CCCC2)N2CCC(Cc3ccccc3)CC2)c1 (centres undefined) | 9 | -14 | -5 | 1 | 0 | 4 | x | x
Cc1ccc(N(C)S(=O)(=O)c2ccc(-c3ccc(=O)[nH]n3)s2)cc1C | -2 | -22 | -1 | 0 | -2 | 33 | x | x
c1ccc(-c2ccccc2OCCCCN2CCCCC2)cc1 | -2 | 0 | 51* | 3 | -1 | -2 | 4 | 9
COc1ccc(C)cc1NC(=O)COC(=O)c1ccc2c(c1)OCCO2 | -7 | 4 | x | 0 | x | x | x | x
Cc1nnc(SCC(=O)Nc2ccc3c(c2)OCCO3)n1N | -3 | 13 | -1 | 0 | -3 | 26 | x | x
CCCNC(=O)Cn1c(=O)/c(=C\c2ccc(-c3ccc([N+](=O)[O-])cc3)o2)s/c1=C\C(=O)C(C)(C)C | x | 135 | 109* | 135 | 7 | 9 | 99* | 99*
CCN(CC)c1ccc(/C=C/C(=O)C2C(=O)C=C(C)OC2=O)cc1 (centres undefined) | x | 135 | 48* | 76 | 2 | -1 | 33* | 40*
Nc1nc(N)c2ncc(C(=O)CCc3ccccc3)nc2n1 | 22 | -26 | 41* | 5 | -5 | 25 | 44* | 56*
CCOc1ccc(N2CCn3c2nc2c3c(=O)n(CCc3ccccc3)c(=O)n2C)cc1 | x | x | x | x | x | -12 | x | x
SMILES | Rpn11 inh | CendR NRP1 mod | TPT1 inh | HNF4A DNA FP | Fh CTSL1 inh | PHOSPHO1 inh | TPT1 inh confirm | RNase T1 counter
CNC(=O)C1CC(=O)N(c2ccc(OCC(=O)N3CCCC3)cc2)C1 (centres undefined) | -2 | 7 | 1 | 1 | 1 | 9 | x | x
Cc1ccc2nc(NC(=O)C3CCCN(S(=O)(=O)c4cccc5nonc45)C3)sc2c1 (centres undefined) | x | x | 10 | x | -3 | 20 | x | x
COc1cc(/C=N/N2C(=O)CSC2=S)ccc1O | 49* | -78 | 28* | 21 | 11 | 53 | 28* | 40*
CCCN1C(=O)/C(=C/c2ccc(N3CCOCC3)cc2)NC1=S | x | -147 | 138* | 90* | 2 | -5 | 143* | 139*
O=C(Nc1nc2c(s1)CN(Cc1ccccc1)CC2)c1cccc(S(=O)(=O)N2CCc3ccccc32)c1 | 2 | 61 | 125* | 47 | 2 | 6 | 94* | 94*
COC(CNC(=O)C1CCCN1C(=O)OCc1ccccc1)OC (centres undefined) | -3 | -1 | 43* | -7 | -3 | -7 | 5 | 7
Cc1ccc2nc3sc(C(=O)N4CCCc5ccccc54)c(N)c3cc2c1 | x | -130 | 38* | 39* | -1 | 7 | 56* | 64*
CCOc1ccc(Br)cc1C1=CC(=O)C[C@H](c2ccc(OC)cc2)C1 | -1 | 8 | x | 4 | x | x | x | x
CC1=NN(Cc2cc(C(C)(C)C)c(O)c(C(C)(C)C)c2)C(=O)C1 | 11 | 1 | -2 | 7 | -3 | 9 | x | x
CC1CCCN(S(=O)(=O)c2ccc(C(=O)Nc3sc4c(c3C(N)=O)CCN(C)C4)cc2)C1 (centres undefined) | 7 | -30 | 73* | 19 | 5 | 48 | 64* | 71*
O=C1/C(=C/c2ccc(O)c([N+](=O)[O-])c2)SC(=S)N1Cc1ccccc1 | 23 | -171 | 15 | 29 | 2 | 21 | x | x
CC(C)C(=O)Nc1nnc(SCC(=O)NCc2cccs2)s1 | 5 | 4 | 32* | -4 | 7 | 33 | 1 | 2
CN1CCS/C1=C/C=C1/SC(=S)N(Cc2ccccc2)C1=O | x | 132 | 171* | 146 | 7 | 6 | 169* | 157*
CC1(C(=O)Nc2ccc3c(c2)OCCO3)CCN1C(=O)C1(c2ccc(Cl)cc2)CCC1 (centres undefined) | 11 | -5 | x | 0 | x | x | x | x
CCOC(=O)CN1CCS(=O)(=O)CC1 | 0 | -8 | 1 | -4 | 0 | 34 | x | x
O=C1CSc2ccc(S(=O)(=O)N3CCN(c4ccccc4F)CC3)cc2N1 | -2 | 9 | 28* | 1 | 0 | 28 | 3 | 10
Cc1sc2nc[nH]c(=O)c2c1-c1ccc(Cl)cc1 | -2 | 1 | 5 | 1 | -4 | 39 | x | x
CC1N(C)c2cccc3cccc(c23)N1C | 71* | -102 | 32* | 32 | 3 | -12 | 6 | 7
CCCN(CC(=O)Nc1ccccc1C)C(=O)C1CCN(S(=O)(=O)c2ccccc2C(F)(F)F)CC1 | -2 | 3 | 0 | 2 | 2 | x | x | x
